Source: PubChem
In the library only some 11% were active in any assay of this set; here they are far more common.
Vaccinia mCherry: vaccinia inhibition (mCherry reporter). AID 720579. Potency, µM (highest dose often 36.5 µM), for the others: at the top dose activity change, negative = inhibition, hits mostly inhibitors. 310,000 compounds, 0.63% hits. Vaccinia virus mCherry reporter infection, fluorescence; calls by dose curve; tested in A549 cells; note: % is set by controls: 0 for no effect and ±100 for the full control effect; nearly all actives have a fitted effect of over 35% in size
HCV inh: HCV inhibition | Huh7.5.1 HCVcc-Cre infection, luciferase reporter, 44 h | Potency, µM (doses to about 41.8 µM), for inactives: top-dose activity change, negative = inhibition, actives largely listed as inhibitors | 340,000 compounds, 3.4% hits | AID 651820; note: % is set by controls: 0 for no effect and ±100 for the full control effect
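Whole-lifecycle infectious HCVcc-Cre system; cells 1,000/well, compound then virus (~0.5 moi) added 4 h after plating, 44 h culture. Luciferase read 15 sec following 15 min substrate incubation, room temp.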
Pf growth 48h: inhibits P. falciparum growth in the first generation, 48 h. Potency, µM (series often up to 28.7 µM), for the others: top-dose activity change, negative = inhibition, usual class: inhibitors. 310,000 compounds, 5.9% hits. P. falciparum luciferase growth in erythrocytes, 48 h; note: % is set by controls: 0 for no effect and ±100 for the full control effect
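Read-out is firefly luciferase luminescence from an integrated reporter in P. falciparum, so falling signal marks reduced parasite growth. Infected erythrocytes were at 2% hematocrit and 0.1% parasitemia (final) in Albumax-supplemented RPMI 1640.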
NS1 function inh: influenza NS1 inhibition; Potency, µM (doses to about 46.1 µM), for the others: at the highest dose activity, positive = more growth; 270,000 compounds, 0.4% hits; AID 2326; calls by dose curve; note: actives are rising curves; nearly all actives have a fitted effect of over 50% in size
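Recovery from NS1-induced slow growth read by OD600 in budding yeast switched to galactose assay medium (pH 6.0, -URA) at 1:100 dilution. Compound 23 nl per well; the matching strain lacking NS1 serves as control.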
VACV Venus inh: inhibitors of vaccinia virus (Venus reporter); Vaccinia virus Venus reporter expression, fluorescence; Potency, µM (series often up to 36.5 µM), for inactives: top-dose activity change, negative = inhibition, most hits filed as inhibitors; 330,000 compounds, 0.46% hits; calls by dose curve; tested in A549 cells; note: % is set by controls: 0 for no effect and ±100 for the full control effect; nearly all actives have a fitted effect of over 30% in size
Pf growth 96h: inhibits malaria parasite growth, 96 h; P. falciparum luciferase reporter growth, 96 h; Potency, µM (series often up to 28.7 µM), inactives show at the top dose activity change, negative = inhibition, usual class: inhibitors; 320,000 compounds, 6.9% hits; note: % is set by controls: 0 for no effect and ±100 for the full control effect
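P. falciparum expressing integrated firefly luciferase grown in erythrocytes (2% hematocrit, 0.05% parasitemia final) with compounds for 96 hours at 37 C, 5% CO2. Growth inhibition read as loss of luminescence after adding luciferase detection reagent.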
* marks the source's active call; other numbers are inactive results; ! = not confirmed by another sample; [ ] = remark or other dose. Unless noted, calls come from the whole dose curve; as a rule, active = well fitted inhibition curve with a large enough effect; inconclusive = small, poorly fitted or top-dose-only effect, or another doubt; inactive = no such curve, though single readings can be large or run the other way. Potency is the fitted concentration of half-maximal effect.

COc1ccc([C@@H]2[C@@H]3C(=O)N(C(C)(C)C)C(=O)[C@@H]3[C@]3(Cc4ccc(Cl)cc4)C(=O)N(c4cccc(C)c4)C(=O)N23)cc1 was read as Vaccinia mCherry inactive, HCV inh 1.1%, Pf growth 48h inconclusive, NS1 function inh 0.8%, VACV Venus inh -10.7% and Pf growth 96h 8.28µM*.
For CCCOc1ccccc1OCC(=O)Nc1ccc(S(=O)(=O)N2CCCCC2)cc1 the results were Vaccinia mCherry -25.7%, HCV inh inconclusive, Pf growth 48h inconclusive, VACV Venus inh -24.2% and Pf growth 96h 10.4µM*.
For CC(Oc1cccc(Cl)c1)C(=O)NCCCCc1ccccc1 (stereo unspecified) the results were Vaccinia mCherry inactive, HCV inh 15.5%, Pf growth 48h 6.7%, NS1 function inh -5.8%, VACV Venus inh -1.7% and Pf growth 96h inconclusive.
`CC1(C)CC(NC(=O)C(C)(C)Oc2ccc(Cl)cc2)CC(C)(C)N1` gave Vaccinia mCherry -1.9%, HCV inh -26.6%, Pf growth 48h 8.1%, NS1 function inh -0.2%, VACV Venus inh -2.0% and Pf growth 96h 29.5%.
For CCOC(=O)N1CCN(C(=O)CCc2c(C)nc3c(c(C)nn3-c3ccc(C)c(C)c3)c2C)CC1 the results were HCV inh inconclusive, Pf growth 48h 13.1µM* and NS1 function inh -42.1%.
CN(C)C(=O)Oc1cccc([N+](C)(C)C)c1 was read as Vaccinia mCherry -11.7%, HCV inh -0.6%[8.37 µM], Pf growth 48h inconclusive, NS1 function inh 0.4%, VACV Venus inh -4.4% and Pf growth 96h 4.15µM*!.
CN(C)C(CNC(=O)c1cccc(S(=O)(=O)N(C)C)c1)c1ccccc1 (stereo unspecified) was read as Vaccinia mCherry inactive, HCV inh 14.8%, Pf growth 48h 13.8%, NS1 function inh inconclusive and VACV Venus inh -5.2%.
Cc1cccc(N(C(=O)Cc2cccs2)C(C(=O)NC2CCCC2)c2ccncc2)c1 (stereo unspecified) was read as Vaccinia mCherry -13.7%, HCV inh -28.4%, Pf growth 48h -48.3%, NS1 function inh -3.4%, VACV Venus inh -3.7% and Pf growth 96h -16.5%.
`O=C(Cc1ccc([N+](=O)[O-])cc1)N1CCc2ccccc2C1` gave Vaccinia mCherry inactive, HCV inh 21.0%, Pf growth 48h -4.0%, NS1 function inh 1.3%, VACV Venus inh -3.8% and Pf growth 96h inconclusive.
Screening Cn1nc(C(=O)N2CCc3ccccc3C2)c2ccccc2c1=O returned HCV inh 30.7%, Pf growth 48h -2.5%, NS1 function inh -8.7% and VACV Venus inh 0.1%.
Screening CCCCOc1ccc(CNn2c(C)nc3ccccc3c2=O)cc1 returned Vaccinia mCherry -4.8%, HCV inh 10µM*, Pf growth 48h 25.3%, NS1 function inh -8.6%, VACV Venus inh -3.6% and Pf growth 96h 0.0%.
Cc1nn(CC(=O)Nc2ccc3c(c2)nc2n3CCOC2)c(=O)c2ccccc12 was read as Vaccinia mCherry -28.0%, HCV inh 21.0%, NS1 function inh -0.6%, VACV Venus inh -7.7% and Pf growth 96h 34.8%.
For CCCNC(=O)c1ccccc1NC(=O)c1ccccc1SC the results were HCV inh -3.8%, Pf growth 48h -16.7%, NS1 function inh -6.8% and Pf growth 96h 37.1%.
For COc1cccc(C(=O)NNC(=O)CCN2CCN(c3ccccc3)CC2)c1 the results were Vaccinia mCherry -17.6%, HCV inh inconclusive and VACV Venus inh -9.9%.
O=c1c2ccccc2nc(SCc2ccccc2Cl)n1Cc1ccccc1 was read as HCV inh -21.7%, Pf growth 48h inconclusive, NS1 function inh -8.6% and Pf growth 96h inconclusive.
Screening CCN(CC)S(=O)(=O)c1cccc(C(=O)N/N=C/c2ccc(O)c(O)c2O)c1 returned Vaccinia mCherry inactive, HCV inh 6.6%, Pf growth 48h -12.0%, NS1 function inh 15.2%, VACV Venus inh -7.5% and Pf growth 96h -3.3%.
For COc1ccc(NS(=O)(=O)c2cccc(C(=O)N/N=C/c3cn(-c4ccccc4)nc3-c3ccccc3)c2)cc1 the results were Vaccinia mCherry inactive[7.34 µM], HCV inh inconclusive, Pf growth 48h inconclusive, NS1 function inh 6.8%, VACV Venus inh -14.1%[7.34 µM] and Pf growth 96h 21.1%.
For CC(=O)Nc1cccc(OCCCNC(=O)c2ccc(C(C)(C)C)cc2)c1 the results were HCV inh 10µM*, Pf growth 48h -19.2%, NS1 function inh 1.9% and Pf growth 96h inconclusive.
For CCCN1CCC(NC(=O)CC2C(=O)NCCN2Cc2ccccc2C)CC1 (stereo unspecified) the results were HCV inh 9.0%, Pf growth 48h 24.4%, NS1 function inh 0.8% and Pf growth 96h 10.4µM*.
Screening Cn1c(=O)c2c(nc(NCCCO)n2Cc2cccc(Br)c2)n(C)c1=O returned HCV inh -20.2%, Pf growth 48h inconclusive and NS1 function inh 2.3%.
`COc1ccc(/C=N/OCC(=O)NC(c2ccccc2)c2ccccc2)cc1OC` gave Vaccinia mCherry inconclusive, HCV inh 3.98µM*, Pf growth 48h 9.28µM*, NS1 function inh 16.1%, VACV Venus inh inconclusive and Pf growth 96h 8.28µM*.
For Cc1ccnc(N2CCCC(C(=O)NCc3cccs3)C2)n1 (stereo unspecified) the results were HCV inh 2.6%, Pf growth 48h -8.9%, NS1 function inh 6.7%[9.22 µM] and Pf growth 96h 9.28µM*.
`COc1ccccc1C(=O)NCCSCc1c(F)cccc1Cl` gave HCV inh -21.7%, Pf growth 48h inconclusive, NS1 function inh -42.0% and Pf growth 96h 10.4µM*.
`COc1cc(OC)c2ccc(=O)oc2c1C(CCN1CCN(c2ccccc2)CC1)c1ccc(N(C)C)cc1` (stereo unspecified) gave Vaccinia mCherry -6.6%, HCV inh -5.5%, Pf growth 48h 11.7µM*, NS1 function inh -4.3%, VACV Venus inh -7.3% and Pf growth 96h 10.4µM*.
For CC(C[N+](C)(C)C)OC(=O)C1(c2ccccc2)CCCC1 (stereo unspecified) the results were HCV inh 7.2%, Pf growth 48h 10.4µM*, NS1 function inh -5.9% and Pf growth 96h inconclusive.
For COc1ccc(C(=O)c2ccccc2)c2c(O)ccc(C(=O)c3ccccc3)c12 the results were HCV inh 2.51µM*, Pf growth 48h inconclusive, NS1 function inh 21.1% and VACV Venus inh inconclusive.
`CCCNC(=O)C(C)n1nc(C)c2c(C)n(-c3ccccc3)nc2c1=O` (stereo unspecified) gave Vaccinia mCherry -10.0% and VACV Venus inh -9.4%.
`Cc1ccc(NC(=O)COc2cccc(-n3cnnn3)c2)cc1S(=O)(=O)N1CCOCC1` gave HCV inh 11.2µM*, Pf growth 48h 13.1µM* and Pf growth 96h inconclusive.
`NC(Cc1ccc(C(F)(F)F)cc1)c1csc(NC(=O)NCCc2ccccc2)n1` (stereo unspecified) gave Vaccinia mCherry inconclusive and VACV Venus inh 11.2µM*.
